The source made the active and inactive calls.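 The calls were made as follows: active = compounds whose dose series gives a full or clear partial fitted curve of increased nuclear translocation; inconclusive = weak partial curve or effect only at the top dose; inactive = no dose-dependent translocation response.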
What follows are compounds tested against Glucocorticoid receptor (Homo sapiens) (UniProt P04150) (assay: GR-GFP Redistribution (AID 450)). Settings: U2OS GR-GFP nuclear translocation, laser cytometry, 2 h.
Potency is read from the fitted curve at half-maximal effect.

Sequence of Glucocorticoid receptor (Homo sapiens) (P04150 whole entry, looked up): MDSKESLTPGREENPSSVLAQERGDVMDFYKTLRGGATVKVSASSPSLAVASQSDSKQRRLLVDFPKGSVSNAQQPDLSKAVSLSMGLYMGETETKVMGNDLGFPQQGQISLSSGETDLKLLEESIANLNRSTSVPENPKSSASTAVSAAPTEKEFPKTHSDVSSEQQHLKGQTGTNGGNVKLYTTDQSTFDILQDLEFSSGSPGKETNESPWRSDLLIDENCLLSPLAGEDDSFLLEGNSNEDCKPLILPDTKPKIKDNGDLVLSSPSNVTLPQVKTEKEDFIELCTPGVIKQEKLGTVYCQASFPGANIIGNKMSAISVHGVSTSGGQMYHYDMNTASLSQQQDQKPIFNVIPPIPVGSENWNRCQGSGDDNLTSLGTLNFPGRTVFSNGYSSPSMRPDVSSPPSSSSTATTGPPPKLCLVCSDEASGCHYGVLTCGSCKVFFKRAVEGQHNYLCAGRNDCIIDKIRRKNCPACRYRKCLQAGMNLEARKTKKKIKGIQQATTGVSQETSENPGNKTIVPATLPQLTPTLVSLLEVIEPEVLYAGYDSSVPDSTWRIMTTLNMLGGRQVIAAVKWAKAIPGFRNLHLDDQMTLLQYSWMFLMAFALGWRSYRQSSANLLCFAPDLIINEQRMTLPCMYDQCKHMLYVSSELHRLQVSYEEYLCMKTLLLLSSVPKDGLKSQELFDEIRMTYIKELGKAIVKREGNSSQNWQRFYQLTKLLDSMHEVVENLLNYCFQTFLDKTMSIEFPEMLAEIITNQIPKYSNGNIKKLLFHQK

Potency, inactive:
O=C1c2ccccc2C(O)(O)[C@@]1(O)[C@]1(O)C(=O)c2ccccc2C1(O)O > 46 µM
c1ccc2cc(NCNc3ccc4ccccc4c3)ccc2c1 > 46 µM
N#Cc1c(NC(=O)C(F)(F)F)sc2c3c(=O)c4ccccc4c(=O)c=3oc3ccccc3c12 > 46 µM
NCCSCCC(=O)O > 46 µM
O=C1Oc2ccccc2C(=O)/C1=C\N1C(=O)N/C(=C\c2ccccc2O)C1=O > 46 µM
CC(=O)Nc1ccc(Cc2ccc3[nH]c(=O)cc(C)c3c2)cc1 > 46 µM
COc1ccc2nc3cc(Cl)ccc3c(Nc3ccc(O)c(CN4CCN(C)CC4)c3)c2c1 > 46 µM
C[C@@H]1CCCN(C[C@@H](O)CN2CCCc3ccccc32)C1 > 46 µM
C[N+](C)([O-])CCC=C1c2ccccc2CCc2ccccc21 > 46 µM
Cc1cc(Cl)nc(NC(=O)CSc2ccc(Cl)cc2)n1 > 46 µM
CSc1ccc2c(c1)N(CCCN(C)C)c1ccccc1S2 > 46 µM
C[C@@]12CC[C@@H]3[C@@H](CC[C@H]4C[C@@H](O)CC[C@]43C)[C@H]1CC[C@@H]2c1cc(C(F)(F)F)n[nH]1 > 46 µM
CC(=O)O[C@H]1CC[C@@]2(C)C(=CC[C@@H]3[C@@H]4CC[C@H](c5cc(C(F)(F)F)n(C(C)=O)n5)[C@]4(C)CC[C@@H]32)C1 > 46 µM
O=C1C(Cl)=C(Sc2nnc3c4ccccc4c4ccccc4c3n2)C(=O)c2ccccc21 > 46 µM
